# Screens from PubChem BioAssay.
# BAZ2B inh = inhibitors of human BAZ2B bromodomain. AlphaScreen BAZ2B-H3K14Ac peptide displacement. Potency, µM (series often up to 114 µM), for the others: at the top dose activity change, negative = inhibition, usual class: inhibitors. hit rate 4.4% among 360,000; note: % is set by controls: 0 for no effect and ±100 for the full control effect; nearly all actives have a fitted effect of over 60% in size
#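 Complex of BAZ2B and biotin-H3K14Ac (50 nM apiece) forms over 30 min at RT, then faces library compounds up to 110 uM for another 30 min; AlphaScreen beads added, 20 min dark incubation, luminescence read.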
# L3MBTL1 block = L3MBTL1 (human) inhibition; Q9Y468; AlphaScreen L3MBTL1–H3K9me1 peptide binding; Potency, µM (titrated, usually from 57.1 µM), for inactives: at the highest dose activity, negative = inhibition, most hits filed as inhibitors; hit rate 0.66% among 230,000; AID 485360; note: % is set by controls: 0 for no effect and ±100 for the full control effect; nearly all actives have a fitted effect of over 60% in size
#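 L3MBTL1 (50 nM) pre-complexed 30 min with biotinylated H3(1-15)K9me1 peptide (75 nM), then compounds added for 30 min at room temperature; AlphaScreen streptavidin donor/nickel chelate acceptor beads (10 ug/mL final) read after 30 min dark incubation.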
# Sfp PPTase inh = inhibitors of Bacillus subtilis Sfp phosphopantetheinyl transferase; Potency, µM, inactives show largest response in the series, negative = inhibition, usual class: inhibitors; AID 1490; Q9F4F7; Biochemical Sfp PPTase activity, qHTS; hit rate 3.5% among 310,000;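 note: the enzyme is Sfp with the accession as filed and its product quenches rhodamine fluorescence; 0% = enzyme reaction without inhibitor and -100% = no enzyme wells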
#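 Compounds were incubated with enzyme (final 15 nM) for 15 min at room temperature before substrate addition started the reaction. Fluorescence at 525 nm excitation, 598 nm emission was recorded immediately and after 30 minutes.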
# JMJD2A Tudor inh = JMJD2A Tudor domain (human) inhibition | hit rate 4.4% among 390,000 | O75164 | AlphaScreen JMJD2A-Tudor / H3K4me3 peptide binding | Potency, µM (series often up to 114 µM), for the others: at the top dose activity change, negative = inhibition, usual class: inhibitors; note: % is set by controls: 0 for no effect and ±100 for the full control effect; nearly all actives have a fitted effect of over 50% in size
# G9a inh = blocks human histone lysine methyltransferase G9a | Potency, µM (titrated, usually from 102 µM), inactives show at the highest dose activity, negative = inhibition, actives largely listed as inhibitors | G9a H3K9 monomethylation, AlphaScreen, 2 h | hit rate 8.8% among 350,000 | Q96KQ7; note: % is set by controls: 0 for no effect and ±100 for the full control effect; nearly all actives have a fitted effect of over 75% in size
#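 AlphaScreen read-out: biotin-H3K9 peptide (500 nM) methylation by 20 nM enzyme with 20 uM SAM, 2 h at room temperature after 15 min compound preincubation; anti-monomethyl H3K9 antibody plus donor/acceptor beads, 10 min dark.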
# HP1b binding inh = blocks HP1-beta chromodomain binding to methylated histone tails. P83916. AID 540317. Potency, µM (series often up to 114 µM), without a hit: top-dose activity change, negative = inhibition, most hits filed as inhibitors. AlphaScreen HP1-beta / biotin-H3K9me3 peptide binding. hit rate 0.56% among 390,000; note: nearly all actives have a fitted effect of over 70% in size
#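 Compound inhibition of the preformed complex between 50 nM HP1-beta and 50 nM biotinylated H3K9me3 peptide was read by AlphaScreen. Buffer was PBS pH 7.4 with 0.01% Tween-20. Incubations ran 30 min at room temperature, with 10 ug/mL donor/acceptor beads.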
# Starred values were filed as active, the others as inactive; ? = inconclusive; . = no result shown; [ ] = dose if it differs, or a comment. Sampled rows, rich in hits. Any-hit rate of the full collection: about 12%. Calls come from the whole dose curve; as a rule, active = well fitted curve in the direction sought with a large enough effect; inconclusive = small, poorly fitted or top-dose-only effect, or another doubt; inactive = no such curve, though single readings can be large; an effect the other way counts as inactive or inconclusive. Potency is the fitted concentration of half-maximal effect.
SMILES,BAZ2B inh,L3MBTL1 block,Sfp PPTase inh,JMJD2A Tudor inh,G9a inh,HP1b binding inh
Cn1c(=O)oc2cc(S(=O)(=O)N3CCC(C(=O)N4CC=C(c5ccccc5)CC4)CC3)ccc21,-3%,.,5%,-15%,50µM*,34%
c1ccc(CN2CCCC3(CCNCC3)C2)cc1,.,.,-14%,.,-1%[12.7 µM],.
Cc1ccc(N2C(=O)NC(=O)/C(=C/c3cnc(-c4ccccc4)nc3)C2=O)cc1C,-2%,-1%,?,79µM*,10µM*,-16%
CC(C)C1C(=O)N2CCCC2[C@]2(O)O[C@@](NC(=O)[C@@H]3C=C4c5cccc6[nH]cc(c56)C[C@H]4N(C)C3)(C(C)C)C(=O)N12 (some centres undefined),.,.,-16%,.,.,.
O=C(C(=O)N1CCc2ccccc2C1)c1cn(CC(=O)N2CCCCC2)c2ccccc12,-4%,-8%,-12%,-21%,40µM*,38%
CC(C)(C)NC(=S)/N=C(\N)N[N+](=O)[O-],?,0%,?,-12%,22µM*,11%
O=c1[nH]c(=O)n(-c2cccc(F)c2)c(O)c1/C=C1\C=Nc2ccccc21,7%,.,-10%,-1%,-12%,33%
CCC(CC)NCc1c[nH]c2ccccc12,79µM*,5%,-8%,22µM*,14µM*,-30%
COC(=O)[C@H]1[C@@H](c2ccccc2)[C@@]2(c3ccccc3)Oc3ccccc3[C@@]1(O)[C@@H]2O,.,.,6%,.,.,.
CCOc1cc2[nH]c(=O)n(CCCC(=O)N3CCN(c4cccc(Cl)c4)CC3)c(=O)c2cc1OCC,-22%,.,.,?,-4%[59 µM],-8%
c1ccc(-c2ccc(-c3n(-c4ccccn4)c4ccccc4[n+]3-c3ccccn3)cc2)cc1,?,-24%,2%,?,35µM*,31%
CN1CCC2(CC1)N=C(c1ccc(F)cc1)C(=S)N2,-1%,.,79µM*,32µM*,25µM*,?
CCN(CC)c1ccc(CC2C(=O)N(C)C(=O)N(C)C2=O)cc1,45µM*,?,?,45µM*,13µM*,?
C[n+]1ccc(-c2cc[n+](C)cc2)cc1,.,.,.,-12%,.,19%
CN1C(=O)C(=Cc2ccc(N3CCOCC3)c([N+](=O)[O-])c2)C(=O)N(C)C1=O,-35%,-1%,22µM*,.,35µM*,.
C/C(=C/CCC(C)[C@H]1CC[C@@]2(C)C3=C(CC[C@]12C)[C@@]1(C)CCC(=O)C(C)(C)[C@@H]1CC3)C(=O)O (some centres undefined),?,2%,3%,63µM*,?,10%
NC(=O)c1ncn([C@H]2O[C@@H](CO)[C@@H](O)[C@@H]2O)n1,.,.,22%,.,16%[21.5 µM],.
CCN(CC)c1ccc(N=Cc2c(O)n(-c3ccccc3)c(=O)[nH]c2=O)cc1,?,.,50µM*,-5%,?,20%
CCN(CC)c1ccc(/C=C2\C(=O)NC(=S)N(c3ccc(OC)cc3OC)C2=O)o1,.,.,.,-26%,.,-15%
S=c1[nH]nc(-c2ccco2)n1/N=C/c1cccs1,-33%,-9%,-25%,40µM*,1.3µM*,-9%
O=[N+]([O-])c1cccc(O)c1,-2%,1%,.,-10%,-19%[0.501 µM],9%
O=C1Nc2ccccc2C2(CCN(CCc3ccc(C(F)(F)F)cc3)CC2)O1,.,.,-13%,.,.,.
COc1ccccc1/C=C1\C(=O)NC(=S)N(c2ccccc2)C1=O,-24%,.,45µM*,28µM*,28µM*,26%
CCCOP(=O)(c1ccc(N(C)C)cc1)C(O)c1ccc(Cl)cc1Cl (centres undefined),-27%,.,-10%,?,-8%,-16%
